PubChem BioAssay AID686979 (National Center for Advancing Translational Sciences (NCATS), 2013)
The whole screen tested about 420,000 compounds, of which about 50,000 (12%) were called active. About 26% were inconclusive and are not listed. Only a selection was taken, and actives are over-represented in it overall. A number with no mark means an inactive call. Calls follow the shape of the dose curve; as a rule, active = well fitted inhibition curve with a large enough effect; inconclusive = small, poorly fitted or top-dose-only effect; inactive = flat fitted curve, though single readings scatter.

Experiment: qHTS for Inhibitors of human tyrosyl-DNA phosphodiesterase 1 (TDP1): qHTS in cells in presence of CPT; also: nearly all actives have a fitted effect of over 55% in size
Conditions: chicken DT40 Tdp1-/-;hTDP1 cells + 20 nM CPT, ATP luminescence, 48 h; series mostly up to 46.2 µM; activity change, negative = growth inhibition: at the top concentration
Outline: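 Chicken DT40 Tdp1-/- cells complemented with human TDP1, 400 cells/well, exposed to compounds plus 20 nM camptothecin for at least 48 h at 37 C; viability read as ATP content by CellTiter-Glo luminescence.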
% is scaled to controls: 0 for no effect and ±100 for the full control effect; potency is read from the fitted curve at half-maximal effect.

Row | SMILES | activity change, negative = growth inhibition | Potency
1 | CC(=O)NN1C(=O)c2ccccc2NC1c1ccccc1 (stereo not drawn) | -3.53% | 
2 | O=C(Cc1cccs1)NCc1cccc(C(F)(F)F)c1 | -2.51% | 
3 | Cc1ccc(C(=O)N(CC(=O)NC2CCCC2)c2ccc(F)cc2)s1 | -1.84% | 
4 | CCOC(=O)c1c(NC(=O)CCl)sc(C(=O)N(CC)CC)c1C |  | 13 µM (active)
5 | O=C(c1cccc(S(=O)(=O)Nc2ccccc2Cl)c1)N1CCN(C(=O)c2ccco2)CC1 | -7.9% | 
6 | CCN(CC)S(=O)(=O)c1ccc(Cl)c(C(=O)NCCN2CCOCC2)c1 | 10.4% | 
7 | Cc1ccccc1Nc1nc(N)nc(CSc2ccccc2)n1 | 11.7% | 
8 | Cc1cc2ccccn2c1C(=O)c1cccc(S(=O)(=O)N2CCOCC2)c1 |  | 14.6 µM (active)
9 | O=C1CC(c2ccccc2)C(=O)N2C(=O)CC(c3ccccc3)C(=O)N12 (stereo not drawn) | 22.6% | 
10 | O=C(O)C(=Cc1ccccc1[N+](=O)[O-])c1ccccc1 | -1.61% | 
11 | Cc1ccc(CNS(=O)(=O)CCNC(=O)c2ccccc2)cc1 | 4.69% | 
12 | Cc1ccccc1C(=O)N1CCC(C(=O)Nc2ccc(S(=O)(=O)N(C)C(C)C)cc2)CC1 |  | 14.6 µM (active)
13 | Nn1c(SCC(=O)NC2CCCC2)nnc1-c1ccccc1F | -15.8% | 
14 | O=C(NC(=S)Nc1ccc(Cl)cc1Cl)C1CC1 |  | 20.6 µM (active)
15 | CCN(CC(=O)NCc1cccs1)C(=O)c1ccc(OC)c(S(=O)(=O)N2CCOCC2)c1 | -0.26% | 
16 | CN(c1ccccc1)S(=O)(=O)c1ccc(Cl)c(C(=O)OCC(=O)N2CCOCC2)c1 | 2.02% | 
17 | CC1CCN(C(=O)c2ccccc2NC(=O)Cc2ccccc2)CC1 | -0.159% | 
18 | Cc1ccc(-n2ncc3c(N4CCC(C(N)=O)CC4)ncnc32)cc1 | -0.778% | 
19 | O=C(O)c1ccc(Cn2cnc3c(=S)nc[nH]c32)cc1 | 14.7% | 
20 | O=C1COc2ccc(S(=O)(=O)Nc3ccc(OC(F)(F)F)cc3)cc2N1 | -29.6% | 
21 | O=C(COc1ccccc1F)NC1CC1 | -4.51% | 
22 | Cc1ccc2c(c1)C1CN(C)CCC1N2C(=S)Nc1ccc(OC(F)F)cc1 (stereo not drawn) | -1.44% | 
23 | O=C(C1CCC1)N1CCN(S(=O)(=O)c2ccc([N+](=O)[O-])cc2)CC1 | -20.9% | 
24 | CCOC(=O)C1CCN(C(=O)COc2cc(C)c(Br)c(C)c2)CC1 | -20.6% | 
25 | COc1cccc(CN2CCN(Cc3ccc4cccc(F)c4n3)CC2CCO)c1 (stereo not drawn) | -28.5% | 

Row | SMILES | activity change, negative = growth inhibition | Potency
26 | O=C(Nc1ccc(F)c([N+](=O)[O-])c1)C1CCCO1 (stereo not drawn) | -10.5% | 
27 | CSc1ncc(Cl)c(C(=O)Nc2cc(C)ccc2C)n1 | -2.22% | 
28 | CCCC(=O)N1CCC(CCC(=O)NC2CC2)CC1 | 12.6% | 
29 | COc1ccc(S(=O)(=O)N2CCC(C(=O)NCCC(=O)Nc3ccccc3OC)CC2)cc1 | -19% | 
30 | CCOC(=O)C1=C(c2ccc(OC)cc2)C(=O)c2ccccc2C1=O |  | 1.16 µM (active)
31 | c1ccc2sc(NN=C3CCCC3)nc2c1 | -10.2% | 
32 | CC(C)N(C(=O)CSc1nc(COc2ccccc2)nc2ccccc12)C(C)C |  | 23.1 µM (active)
33 | CCc1nc2ccccc2c(C(=O)OC2CCCCC2=O)c1C (stereo not drawn) | -18.5% | 
34 | Cc1cc(C(=O)N/N=C/c2ccc(N3CCOCC3)cc2)c(C)o1 | -6.34% | 
35 | O=C(c1cccc(C(=O)N2CCN(c3ccc(F)cc3)CC2)c1)N1CCN(c2ccc(F)cc2)CC1 |  | 14.6 µM (active)
36 | Cc1ccccc1N1CCN(C(=O)c2cccnc2)CC1 | -0.308% | 
37 | Cc1cccc(OCC(O)CN2CCN(S(=O)(=O)c3ccc(C)cc3C)CC2)c1 (stereo not drawn) | -21.3% | 
38 | Cc1ccc(-c2noc(CNC(=O)c3ccoc3C)n2)cc1 | -25.3% | 
39 | COc1ccc(/C=C2/C(=O)N(c3ccccc3)N=C2C)c(OC)c1 | 3.05% | 
40 | CSc1ncc(Cl)c(C(=O)Nc2ccc(S(=O)(=O)N3CCCC(C)C3)cc2)n1 (stereo not drawn) |  | 8.2 µM (active)
41 | COc1cccc(CN(C)CC2CCCN(CCc3ccc(Cl)cc3)C2)c1OC (stereo not drawn) |  | 16.4 µM (active)
42 | CC(C)C(=O)Nc1c2c(nn1-c1ccccc1)CSC2 | -4.66% | 
43 | CSc1ncccc1C(=O)Nc1cccc(S(=O)(=O)N2CCOCC2)c1 | 1.28% | 
44 | CC(C)CC(=O)N/C(N)=N/c1nc2ccccc2s1 |  | 23.1 µM (active)
45 | O=C(Nc1cccc(F)c1)c1cc(-c2ccco2)nc2ccccc12 | 1.56% | 
46 | CC1(C)CCCC2=C1CC1C(=O)N(c3ccccc3)C(=O)C1C2 (stereo not drawn) | -11.4% | 
47 | COc1cc(OC)c(NC(=O)c2c3c(nn2C)-c2ccccc2SC3)cc1Cl | -88.3% | 
48 | CC(=O)N1CCN(C(=O)c2cc(-c3ccc(Cl)s3)nc3ccccc23)CC1 | -7.3% | 
49 | O=C(COC(=O)CSc1ccccc1)Nc1ccc(F)cc1F | -4.02% | 
50 | CC(C)n1cnc2c(Nc3cccc(Cl)c3)nc(N(CCO)CCCO)nc21 |  | 10.3 µM (active)

Row | SMILES | activity change, negative = growth inhibition | Potency
51 | Cc1ccc2c(=O)cc(C(=O)NCCc3ccc(S(N)(=O)=O)cc3)oc2c1C | 5.84% | 
52 | COc1ccc(C2Sc3ccccc3NC3=C2C(=O)c2ccccc23)c(OC)c1OC (stereo not drawn) |  | 1.84 µM (active)
53 | Cc1cccc(C(=O)OC(C)CN2CCCC2)c1 (stereo not drawn) | -0.708% | 
54 | COc1ccc(-c2nnc(-c3ccc4ccccc4c3)o2)cc1 | -22.7% | 
55 | OC(COc1ccccc1)Cn1cc(Br)cn1 (stereo not drawn) | 5.11% | 
56 | Cc1ccc(-c2c3c(=O)n(C)c(=O)n(C)c3cn2-c2ccccc2O)cc1 | -1.44% | 
57 | Cc1cccc(NC(=O)c2ccc(COc3ccccc3[N+](=O)[O-])o2)n1 | -4.93% | 
58 | CCc1nn(CC(=O)N2CCN(c3cc(C)ccc3C)CC2)c(=O)c2cc3occc3n12 | -24.8% | 
59 | CCCNC(=O)C1(C)CCN1C(=O)Cc1ccc(-c2ccccc2)cc1 (stereo not drawn) |  | 16.4 µM (active)
60 | CC(c1ccccn1)N(CCN(C)C)C(=S)Nc1ccccc1F (stereo not drawn) | -0.383% | 
61 | CNS(=O)(=O)c1cccc(C(=O)OCC(=O)N2c3ccccc3NC(=O)C2(C)C)c1 | -1.39% | 
62 | CC(=O)Nc1cccc(-c2ccnc3c2CC(C)(C(=O)NCc2ccco2)O3)c1 (stereo not drawn) |  | 1.03 µM (active)
63 | CCS(=O)(=O)N1CCC(N2CCN(c3ccccc3)CC2)CC1 | 3.97% | 
64 | CC1(C(=O)NS(=O)(=O)c2ccccc2)CCN1C(=O)Cc1ccc(-c2ccccc2)cc1 (stereo not drawn) | -7.34% | 
65 | COc1ccc(C2CC(c3ccc(C)cc3)Nc3nc(N)nn32)cc1 (stereo not drawn) | -9.25% | 
66 | O=C(CCc1ccc(S(=O)(=O)N2CCOCC2)cc1)OCC(=O)c1ccc(Br)cc1 | 9.72% | 
67 | Cc1ccc(/C=N/NC(=O)Cn2ccc(C(F)(F)F)n2)o1 | 11.8% | 
68 | NS(=O)(=O)c1cccnc1Nc1cccc(Cl)c1 | -0.722% | 
69 | CCNC(=O)N(CC)C[C@H]1N[C@@](CC)(C(=O)OC)[C@H]2C(=O)N(Cc3ccccc3)C(=O)[C@@H]12 | -0.264% | 
70 | COc1ccccc1CN1CCC(CNC(=O)c2cnn(-c3cccc(Cl)c3)c2C2CCN(C(=O)OC(C)(C)C)CC2)CC1 |  | 7.31 µM (active)
71 | O=C(CN(Cc1ccccc1)C(=O)CCC(=O)Nc1ccccn1)NCCc1ccccc1 | -26.5% | 
72 | CCc1ccc(NC(=O)CCNS(=O)(=O)c2cccs2)cc1 | -1.58% | 
73 | Cc1ccc(OCC(=O)Oc2ccccc2[N+](=O)[O-])cc1 | 9.02% | 
74 | O=C(NC(=S)Nc1ccccc1N1CCCCC1)c1ccc(F)cc1 | -10.6% | 
75 | COC(=O)c1sccc1NC(=O)c1ccc(Cl)cc1 | -0.881% | 

Row | SMILES | activity change, negative = growth inhibition | Potency
76 | O=C(NCc1ccncc1)C1CCCN(S(=O)(=O)c2ccc(Br)cc2)C1 (stereo not drawn) | -26% | 
77 | COc1ccc(C(=O)NC(=S)N2CCCCC2c2cccnc2)cc1OC (stereo not drawn) | -18.3% | 
78 | COCCNC(=O)COc1ccc(N(C)S(=O)(=O)c2ccc3ccccc3c2)cc1 | -15.1% | 
79 | Cc1ccc(NC(=O)CN(C)C(=O)c2ccc(Cl)c(S(=O)(=O)NCc3ccco3)c2)cc1 | -11% | 
80 | CCCCc1nc(NCCN)c(C#N)c2c1CSC(C)(C)C2 |  | 20.6 µM (active)
81 | COc1ccc(S(=O)(=O)NC(C)C(=O)N2CCCCCC2)cc1 (stereo not drawn) | -0.956% | 
82 | Cc1cc[n+](-c2[nH]c(=O)sc2/C=N/NC(=O)c2ccccc2[O-])cc1C | 5.4% | 
83 | CCN(Cc1ccncc1)C(=S)Nc1ccccc1C | -14.5% | 
84 | Cc1csc(=NC(=O)c2ccccc2)n1CCO | -1.5% | 
85 | COc1ccc(CNC(=O)C(NS(=O)(=O)c2cccc3nsnc23)C(C)C)cc1 (stereo not drawn) | 7.46% | 
86 | O=C(CNC(=O)c1cccnc1)N/N=C/c1cc(Br)c(O)c(Br)c1 | -5.42% | 
87 | Cc1sc(C2C(C#N)=C(N)N(c3cccc(Cl)c3)C3=C2C(=O)CCC3)cc1CN1CCOCC1 (stereo not drawn) | -13.7% | 
88 | O=c1c2c3c(sc2n(CCN2CCCC2)c(=O)n1Cc1ccccc1)CCCCC3 |  | 13 µM (active)
89 | O=C(OCCN=C1NS(=O)(=O)c2ccccc21)c1cccc([N+](=O)[O-])c1 | -30.4% | 
90 | COc1ccc(-c2c(C)nn3c(N4CCC(C(=O)N5CCCCC5)CC4)cc(C)nc23)cc1OC | -7.26% | 
91 | COc1ccc(CCNC(=O)CSc2nnc3ccc(-c4ccncc4)nn23)cc1 | -27.7% | 
92 | O=C(CCn1c(=O)[nH]c2ccccc2c1=O)NCCCN1CCN(c2cccc(Cl)c2)CC1 |  | 20.6 µM (active)
93 | COC(=O)C(C)n1cnc2c(nnn2-c2cccc(Cl)c2)c1=O (stereo not drawn) | -12.8% | 
94 | COc1ccccc1-c1ccc(C(=O)N(C)C(C)c2ccon2)c(N2CCN(c3ccccc3F)CC2)n1 (stereo not drawn) | 15.9% [at 9.04 µM] | 
95 | CC(=O)Nc1ccc(C(=O)CSc2nc3ccc(C)cc3[nH]2)cc1 | -0.86% | 
96 | Cc1noc(C)c1S(=O)(=O)N(CC(=O)Nc1ccc2c(c1)OCCO2)c1ccc(C(C)C)cc1 |  | 20.6 µM (active)
97 | O=C(O)c1cc2c(cc1NC(=O)c1c(F)cccc1Cl)OCCCO2 | 5.92% | 
98 | OCC1(Cc2ccccc2C(F)(F)F)CCN(Cc2ccncc2)CC1 | -29.8% | 
